# Data taken from PubChem BioAssay (NCI).
# The panel holds about 83,000 compounds, 20% with a hit somewhere; the sample as a whole holds those more often.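 Testing used 96-well plates and a 48-hour single-concentration exposure. Example: -40 means 40% of the starting cells died.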 Active and inactive are the calls of the source.
# Tested on: KM12 colon
# Test: NCI-60 one-dose screen, 48 h (100 = growth as untreated, 0 = no growth, -100 = all killed)
# Conditions: 10 µM unless noted
# Protocol: Growth inhibition of the KM12 human tumor cell line is measured as a screen for anti-cancer activity. Cells are grown in 96 well plates and exposed to the test compound for 48 hours. Compounds are tested at a single concentration, which is 10^-5 M for most compounds. The reported endpoint is percent growth (GI% or GIPRCNT), where numbers from 0 - 100% represent growth inhibition, and numbers from -100% - 0 represent cell death. For example, a value of 40 represents 60% growth inhibition. A value of 0 means no net growth occurred over the course of the experiment. A value of -40 indicates 40% of cells at the beginning of the experiment died by the end of the experiment. A value of -100 means all cells are dead at the end of the experiment.
# NCI-60 Human Tumor Cell Lines Screen was performed using the standard one-dose NCI protocol, which is described in more detail at https://dtp.cancer.gov/discovery_development/nci-60/default.htm.
# Compounds with GIPRCNT values below 10 were considered active. Activity score was based on GIPRCNT using the following formula: […]
# Score is 0 for GIPRCNT values of 100 or above, 50 for GIPRCNT values of 0, and 100 for GIPRCNT values of -100.
row,SMILES,growth
1,CCCCCn1c(C)cc(/C=C\c2ccc3cc(C)ccc3[n+]2C)c1C,-72.4% (active)
2,CC(C)(C)c1cc(C(=O)Nc2cc3ccccc3cc2C(=O)NCCN)cc(C(C)(C)C)c1,-94.5% (active)
3,Brc1ccc(-c2nnc3c4[nH]ccc4ncn23)cc1,73.4% (inactive)
4,O=C(CSc1nc2ccc([N+](=O)[O-])cc2[nH]1)Nc1ccc(F)c(Cl)c1,19.9% (inactive)
5,COc1ccc(C2CC(c3cc(OC)c(OC)c(OC)c3)=NN2C(C)=O)cc1OCC(=O)Nc1nc2ccc(C(F)(F)F)cc2s1 (stereo not given),64.5% (inactive)
6,CCOC(=O)C(=Cc1ccccc1[N+](=O)[O-])C(=O)OCC,-17.7% (active)
7,O=C1NC(=O)c2cc([N+](=O)[O-])cc3cccc1c23,105% (inactive)
8,Nc1nc(SCc2cccc([N+](=O)[O-])c2)c2[nH]cnc2n1,99.8% (inactive)
9,CC(C)C1=NOC(=O)C1=Cc1cn(-c2ccccc2)nc1-c1ccc(Br)cc1,85.4% (inactive)
10,Cc1cc(C)nc(SCC(=O)Nc2cccc(N=Cc3ccccc3O)c2)n1,107% (inactive)
11,CC1(C)C(=NO)C(C)(C)C1=NO,118% (inactive)
12,CCOC(=O)C(c1ccccc1)N1C(=O)c2ccccc2C1=O (stereo not given),98.8% (inactive)
13,ClC1=C(Cl)C(Cl)=C(Cl)C1=Cc1ccccc1,-84.7% (active)
14,O=C(O)c1cccc(CN2CCN(c3cc4c(cc3F)c(=O)c(C(=O)O)cn4C3CC3)CC2)c1O,104% (inactive)
15,COc1ccc(CC(C#N)c2ccc(Cl)cc2)cc1 (stereo not given),32.6% (inactive)
16,CC(C)CCSC1=CC(=O)c2ccccc2C1=O,92.1% (inactive)
17,O=C1COCCN1c1ccc(NCc2cn(Cc3ccc(F)cc3)c3ccccc23)cc1,98.6% (inactive)
18,Cc1ccc(NC(=O)N[C@@H](Cc2cc(F)cc(F)c2)C(=O)N[C@@H]2C(=O)N3CCC[C@H]3C(=O)N3CCCC[C@H]3C(=O)N[C@@H](C)C(=O)N3C[C@H](C)C[C@H]3C(=O)O[C@H]2C)cc1,37.8% (inactive)
19,Cc1ccc(C2=C/C(=C/c3ccc(Br)cc3)C(=O)N2CCc2ccc(S(N)(=O)=O)cc2)cc1,100% (inactive)
20,COc1ccc(C2CC(c3ccc4ccccc4c3)=NN2c2nc(O)c(C3=c4cc(OC)ccc4=NC3=O)s2)cc1 (stereo not given),-70.3% (active)

row,SMILES,growth
1,O=C(N=c1n(-c2ccccc2)nc2n1CCN2C1=NCCN1C(=O)c1ccc(Cl)cc1)c1ccc(Cl)cc1,60.7% (inactive)
2,Ic1ccc2[nH]cc(SSc3c[nH]c4ccc(I)cc34)c2c1,6.3% (active)
3,CCN(CC)CCS(=O)(=O)CCNc1ccnc2cc(Cl)ccc12,-24.5% (active)
4,Cc1ccc(S(=O)(=O)Oc2ccc(Br)cc2Br)cc1,45.9% (inactive)
5,CCCCOC(=O)c1c(C)[nH]c(/C=C2\N=C(c3ccc[nH]3)C=C2OC)c1C,-5.76% (active)
6,CC1(C)CC[C@]23CC[C@]4(C)[C@H](CC[C@@H]5[C@@]6(C)C/C(=C/c7cccnc7)C(=O)C(C)(C)[C@@H]6CC[C@]54C)[C@H]2[C@H]1OC3=O,33.4% [100 µM] (inactive)
7,COc1c(C(C)=O)c(OCCCCOc2c(C(C)=O)c(OC)c3ccoc3c2OC)c(OC)c2occc12,50.4% (inactive)
8,COc1cc2c(=O)[nH]c3cc([N+](=O)[O-])ccc3c2cc1[N+](=O)[O-],53.3% (inactive)
9,CC1=CC[C@@H]2C(C)(C)C(=O)CC[C@@]2(C)[C@@H]1COc1ccc2ccc(=O)oc2c1,63% (inactive)
10,O=C(Nc1cccc(F)c1)c1cc(=O)[nH]c2cc(Br)ccc12,21.5% (inactive)
11,CC(C)C1=NOC(=O)C1=Cc1cn(-c2ccco2)nc1-c1ccccc1,85.2% (inactive)
12,O=C(Nc1cc(F)cc2cccnc12)c1cnc(N2CCNCC2)cn1,81.2% (inactive)
13,COc1ccc2[nH]c(C(=O)N3CCN(C(=O)OCc4ccc5c(Br)cc(Br)c(O)c5n4)CC3)cc2c1,-59.8% (active)
14,NC(=S)Cc1ccccc1,101% (inactive)
15,O=C(Nc1ccc(Cl)c(C(F)(F)F)c1)Nc1ccc(-c2cccnc2)cc1N1CCC(CO)CC1,25.7% (inactive)
16,CCOC(=O)COc1ccc2c(c1)O/C(=C\c1ccc(O)cc1)C2=O,110% (inactive)
17,C=C(C)[C@@H]1CC[C@]2(COCCCN)CC[C@]3(C)[C@H](CC[C@@H]4[C@@](C)(CCCNCCCN)[C@H](C(=C)C)CC[C@]43C)[C@@H]12,-62.5% [100 µM] (active)
18,CC(C)CCNCC(C)(C)O,116% (inactive)
19,C[C@@H]1C[C@H]2C(=O)O[C@@H](C)[C@H](NC(=O)[C@H](Cc3cc(F)cc(F)c3)NC(=O)Nc3ccc(C4CC4)cc3F)C(=O)N3CCC[C@H]3C(=O)N3CCCC[C@H]3C(=O)N[C@@H](C)C(=O)N2C1,15.6% (inactive)
20,Cc1cc(C)c(O)c(CNCCCCCCNCc2cc(C)cc(C)c2O)c1,-38.2% (active)
